From PubChem BioAssay
RMI FANCM FP: blocks RMI1/RMI2 complex binding to FANCM MM2 peptide; Fluorescence polarization, RMI core complex with F-MM2 peptide; hits give low values; 70,000 compounds, 0.58% hits; AID 1159607; FP signal (polarization) at 33 µM; in the data active = FP signal below about 40
Starred values were filed as active, the others as inactive; ! = not active in a repeat. This excerpt belongs to a sample that is enriched for hits.

For Cc1c(C(O)=C2C(=O)C(=O)N(CCN(C)C)C2c2ccc(F)cc2)cnn1-c1ccccc1 (stereo not drawn) the results were RMI FANCM FP 62.
For Cc1ccc(-c2ccc(=O)n(CCCNC(=O)NCc3ccccc3)n2)cc1 the results were RMI FANCM FP 70.
CSc1nc(NC(C)C)c2cnn(CCNC(=O)c3cc(=O)c4ccccc4o3)c2n1 was read as RMI FANCM FP 57.
`CCOc1ccc2c(c1)n(CN1CCCCC1)c(=S)n2CN1CCCCC1` gave RMI FANCM FP 55.
`Cc1ccc(-c2ccc(/C=C(\C#N)c3nc4ccccc4s3)o2)c([N+](=O)[O-])c1` gave RMI FANCM FP 60.
Screening Cc1ccc(C)c(-c2nnc(NC(=O)c3ccc(S(=O)(=O)N4CCc5ccccc54)cc3)o2)c1 returned RMI FANCM FP 18*.
NS(=O)(=O)c1ccc(N=Cc2cc(Br)ccc2O)cc1 was read as RMI FANCM FP 48.
Cc1ccc(NC(=O)Cn2c(C)nc3c(sc4cccc(F)c43)c2=O)cc1C was read as RMI FANCM FP 125.
Cn1nc2c(c1NC(=O)COc1ccccc1)CCC2 was read as RMI FANCM FP 63.
CCOC(=O)COc1ccc(C23CC4CC(CC(C4)C2)C3)cc1 was read as RMI FANCM FP 58.
`N#CC(C#N)=C1CCC(=C(C#N)C#N)CC1` gave RMI FANCM FP 31*.
O=C(CNC(=O)c1ccccc1)NCCS(=O)(=O)N1CCN(c2ncccn2)CC1 was read as RMI FANCM FP 61.
O=C(NCc1ccc(F)cc1)N1CCC(c2nnc(-c3ccco3)s2)CC1 was read as RMI FANCM FP 63.
For O=C(c1ccc(S(=O)(=O)N2CCOCC2)cc1)N1CCN(CCN2C(=O)c3cccc4cccc(c34)C2=O)CC1 the results were RMI FANCM FP 55.
For NC(=O)N1CCCCC/C1=N/O the results were RMI FANCM FP 59.
Screening O=C(Cc1csc(SCc2ccc(Br)cc2)n1)Nc1nccs1 returned RMI FANCM FP 21*.
Screening COC(=O)c1sc(-c2ccccc2)cc1NC(=O)c1ccccc1Cl returned RMI FANCM FP 61.
Screening C[C@]12CC[C@@H](O)CC1CCC1C2CC[C@](C)(C(=O)O)C1/C=C1/Nc2ccccc2C1=O (stereo partly drawn) returned RMI FANCM FP 38.
O=C(Oc1ccc(NS(=O)(=O)c2ccc3ccccc3c2)cc1Cl)c1ccccc1 was read as RMI FANCM FP 29*.
For COC(=O)c1ccccc1NC1=CC(=NS(=O)(=O)c2ccc(F)cc2)c2ccccc2C1=O the results were RMI FANCM FP 57.
`Cc1nc(-c2ccccc2)sc1C(=O)Nc1ccc(SCC(=O)N2CCCC2)nn1` gave RMI FANCM FP 62.
Screening CC(C)C(=O)NCCCn1nc(-c2ccncc2)ccc1=O returned RMI FANCM FP 66.
`COc1ccc(-c2nnc3ccc(SCc4ccccc4)nn23)cc1OC` gave RMI FANCM FP 60.
Cc1c(Cl)cccc1NC(=O)CCc1csc(NC(=O)c2ccc(F)cc2)n1 was read as RMI FANCM FP 82.
`CC(CCC(=O)N/N=C/c1c[nH]c2ccccc12)C1CCC2C3C(O)CC4CC(O)CCC4(C)C3CCC12C` (stereo not drawn) gave RMI FANCM FP 21*.
For C=CCn1c(=S)[nH]c2cc(C(=O)NCCSCc3ccccc3)ccc2c1=O the results were RMI FANCM FP 62.
Screening O=C(Nc1nnc(-c2ccc(Br)cc2)s1)c1ccc(C(=O)c2ccccc2)cc1 returned RMI FANCM FP 65.
For Cc1c([N+](=O)[O-])ccc(S(=O)(=O)NCCC2=CCCCC2)c1C the results were RMI FANCM FP 56.
For COc1cccc(-n2c(SCc3cccnc3)nc3c(c2=O)SCC3)c1 the results were RMI FANCM FP 61.
For O=C(CCN1C(=O)/C(=C\c2ccco2)SC1=S)Nc1cccc(Br)c1 the results were RMI FANCM FP 9*.
`NC(=O)c1ccc[n+](CC(=O)c2ccc(Cl)c(Cl)c2)c1` gave RMI FANCM FP 62.
For COc1cccc(Cn2cnc3c(-c4cccc(Cl)c4)csc3c2=O)c1 the results were RMI FANCM FP 64.
COc1cc(NS(=O)(=O)c2ccc3ccccc3c2)ccc1N1CCCCC1=O was read as RMI FANCM FP 52.
Screening CCC(=O)N1CCc2ccc([N+](=O)[O-])cc2C1 returned RMI FANCM FP 68.
CC(=O)Nc1ccc(-n2c(SCC(=O)c3ccc(F)cc3)nc3sc4c(c3c2=O)CCCC4)cc1 was read as RMI FANCM FP 71.
CSc1scc2c1-c1nc(SCC(=O)C(C)(C)C)ncc1CC2 was read as RMI FANCM FP 58.
For Cc1cccc2c1Oc1nc(-c3ccccc3)nc(SCC(=O)Nc3ccc4c(c3)OCCO4)c1C2 the results were RMI FANCM FP 87.
Screening O=C(OCC(O)CO)c1ccccc1Nc1ccnc2cc(Cl)ccc12 (stereo not drawn) returned RMI FANCM FP -4*!.
For S=c1[nH]nc(-c2ccncc2)n1/N=C\c1cn(-c2ccccc2)nc1-c1cccs1 the results were RMI FANCM FP 56.
`O=C(Cc1csc(SCc2ccc(Br)cc2)n1)NCc1ccccn1` gave RMI FANCM FP 27*.
For CCOc1cc(C2CC(=O)N3CN(Cc4ccco4)CSC3=C2C#N)cc(Br)c1O (stereo not drawn) the results were RMI FANCM FP 62.
`CCn1nccc1C(=O)Nc1sc2c(c1-c1nc3ccccc3s1)CCC(C)C2` (stereo not drawn) gave RMI FANCM FP 70.
For CC(=O)N1CCc2c(sc(NC(=O)CCSc3ccc(C)cc3)c2C(N)=O)C1 the results were RMI FANCM FP 56.
For N#C/C(=C\c1ccc(C#N)cc1)c1nc2ccccc2s1 the results were RMI FANCM FP 71.
